Measurements taken from the supplement of paper PMC10849652.
About 8,800 targets were measured; listed, in parts, are those with a hit and a random draw of the rest. About 0.5% of all pairs of compound and target were hits.

What was measured:
Test in all cases: log2 fold change, soluble protein after heating vs DMSO (PISA); higher = thermal stabilisation; K562 lysate, 10 uM; active = over 0.2 and 3.5 SD of the protein, either way, in both replicates (recomputed)
alvocidib = compound: CN1CC[C@H](c2c(O)cc(O)c3c(=O)cc(-c4ccccc4Cl)oc23)[C@H](O)C1 [alvocidib]
Outline: (§1)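 Dounce homogenisation of K562 pellets in PBS pH 7.4 with 1 mM MgCl2 produced a crude extract, used at 1 mg/mL protein. Exposure to 10 μM compound lasted 30 min, and aliquots were then heated for 3 min across 48°C-58°C, pooled and brought to 0.5% NP-40 at 4°C. The supernatant after 21,000xg for 90 min was quantified by TMTpro 16plex LC-MS/MS with channel sums equalised. Duplicate values are given as log-two fold change in thermal stability relative to solvent controls.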

Tubastatin A = compound: CN1CCc2c(c3ccccc3n2Cc2ccc(C(=O)NO)cc2)C1 [Tubastatin A]
Outline: as §1

[1] = compound: CNC(=O)C1=CC=CC=C1NC2=NC(=NC=C2Cl)NC3=C(C=C(C=C3)N4CCOCC4)OC
Outline: as §1

defactinib = compound: CNC(=O)c1ccc(Nc2ncc(C(F)(F)F)c(NCc3nccnc3N(C)S(C)(=O)=O)n2)cc1 [defactinib]
Outline: as §1

[2] = compound: CNc1nc(-c2ccc3c(N)n[nH]c3c2)cc(N2C[C@@H](C(=O)NC3CCCCC3)CC[C@H]2C)n1
Outline: as §1

encorafenib = compound: COC(=O)N[C@@H](C)CNc1nccc(-c2cn(C(C)C)nc2-c2cc(Cl)cc(NS(C)(=O)=O)c2F)n1 [encorafenib]
Outline: as §1

[3] = compound: COC(=O)[C@H](CCSC)NC(=O)C1=C(C=C(C=C1)NC[C@H](CS)N)C2=CC=CC=C2
Outline: as §1

alisertib = compound: COc1cc(Nc2ncc3c(n2)-c2ccc(Cl)cc2C(c2c(F)cccc2OC)=NC3)ccc1C(=O)O [alisertib]
Outline: as §1

[4] = compound: COc1cc2nc(-c3cc(F)ccc3O)nc(N[C@@H]3CNC[C@H]3C(C)(C)O)c2cc1OC
Outline: as §1

gefitinib = compound: COc1cc2ncnc(Nc3ccc(F)c(Cl)c3)c2cc1OCCCN1CCOCC1 [gefitinib]
Outline: as §1

lapatinib = compound: CS(=O)(=O)CCNCc1ccc(-c2ccc3ncnc(Nc4ccc(OCc5cccc(F)c5)c(Cl)c4)c3c2)o1 [lapatinib]
Outline: as §1

pictilisib = compound: CS(=O)(=O)N1CCN(Cc2cc3nc(-c4cccc5[nH]ncc45)nc(N4CCOCC4)c3s2)CC1 [pictilisib]
Outline: as §1

crizotinib = compound: C[C@@H](Oc1cc(-c2cnn(C3CCNCC3)c2)cnc1N)c1c(Cl)ccc(F)c1Cl [crizotinib]
Outline: as §1

[5] = compound: C[C@H](C1=CC=C(C=C1)C(=O)NC2=C3C=CNC3=NC=C2)N
Outline: as §1

duvelisib = compound: C[C@H](Nc1ncnc2nc[nH]c12)c1cc2cccc(Cl)c2c(=O)n1-c1ccccc1 [duvelisib]
Outline: as §1

gandotinib = compound: Cc1cc(Nc2cc(CN3CCOCC3)c3nc(C)c(Cc4ccc(Cl)cc4F)n3n2)n[nH]1 [gandotinib]
Outline: as §1

tozasertib = compound: Cc1cc(Nc2cc(N3CCN(C)CC3)nc(Sc3ccc(NC(=O)C4CC4)cc3)n2)n[nH]1 [tozasertib]
Outline: as §1

doramapimod = compound: Cc1ccc(-n2nc(C(C)(C)C)cc2NC(=O)Nc2ccc(OCCN3CCOCC3)c3ccccc23)cc1 [doramapimod]
Outline: as §1

bafetinib = compound: Cc1ccc(NC(=O)c2ccc(CN3CC[C@H](N(C)C)C3)c(C(F)(F)F)c2)cc1Nc1nccc(-c2cncnc2)n1 [bafetinib]
Outline: as §1

[6] = compound: Cc1cccc(CC(=O)N2CCc3c2ccc(-c2cn(C)c4ncnc(N)c24)c3F)n1
Outline: as §1

Measured: log2 fold change

RBBP8 isoform 2 (UniProt Q99708)
Sequence of UniProt Q99708 (Q99708 whole entry, looked up): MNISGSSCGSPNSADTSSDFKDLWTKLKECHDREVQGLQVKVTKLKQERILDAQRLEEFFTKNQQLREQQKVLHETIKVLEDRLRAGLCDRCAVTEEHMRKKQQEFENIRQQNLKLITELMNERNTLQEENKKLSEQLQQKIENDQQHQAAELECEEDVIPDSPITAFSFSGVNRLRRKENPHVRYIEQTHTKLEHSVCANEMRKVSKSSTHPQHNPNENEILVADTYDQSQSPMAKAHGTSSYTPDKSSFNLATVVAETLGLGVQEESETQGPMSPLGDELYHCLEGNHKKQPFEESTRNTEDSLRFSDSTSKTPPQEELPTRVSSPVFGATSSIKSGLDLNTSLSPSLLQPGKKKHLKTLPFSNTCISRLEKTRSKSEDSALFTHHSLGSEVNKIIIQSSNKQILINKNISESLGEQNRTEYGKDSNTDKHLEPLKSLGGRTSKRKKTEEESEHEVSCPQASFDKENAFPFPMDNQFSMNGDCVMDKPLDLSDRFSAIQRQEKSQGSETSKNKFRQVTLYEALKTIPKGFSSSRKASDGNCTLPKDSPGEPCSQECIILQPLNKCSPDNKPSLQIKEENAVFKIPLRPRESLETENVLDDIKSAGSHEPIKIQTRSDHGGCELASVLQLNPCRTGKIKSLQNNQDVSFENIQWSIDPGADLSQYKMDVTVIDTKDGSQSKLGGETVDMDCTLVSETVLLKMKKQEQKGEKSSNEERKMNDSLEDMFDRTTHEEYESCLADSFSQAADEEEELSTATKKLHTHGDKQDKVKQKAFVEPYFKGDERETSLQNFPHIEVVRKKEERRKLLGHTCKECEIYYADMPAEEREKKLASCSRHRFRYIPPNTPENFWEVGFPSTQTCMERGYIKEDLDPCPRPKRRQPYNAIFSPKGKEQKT
inactive: alvocidib 0.013 | Tubastatin A 0.07 | [1] 0.061 | defactinib -0.023 | [2] 0.108 | encorafenib -0.039 | [3] -0.074 | alisertib -0.008 | [4] 0.009 | gefitinib -0.014 | lapatinib -0.042 | pictilisib 0.069 | crizotinib -0.085 | [5] 0.065 | duvelisib 0.032 | gandotinib -0.013 | tozasertib 0.177 | doramapimod 0.024 | bafetinib -0.079 | [6] 0.007

SAR1A (UniProt Q9NR31)
Sequence of UniProt Q9NR31 (Q9NR31 whole entry, looked up): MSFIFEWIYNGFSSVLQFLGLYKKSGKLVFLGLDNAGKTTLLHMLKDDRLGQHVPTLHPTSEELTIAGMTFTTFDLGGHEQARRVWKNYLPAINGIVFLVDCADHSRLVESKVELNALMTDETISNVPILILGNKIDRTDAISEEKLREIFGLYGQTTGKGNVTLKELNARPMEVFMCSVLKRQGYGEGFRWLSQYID
inactive: alvocidib -0.034 | Tubastatin A 0.153 | [1] 0.03 | defactinib 0.086 | [2] 0.086 | encorafenib 0.152 | [3] 0.084 | alisertib 0.134 | [4] 0.161 | gefitinib 0.156 | lapatinib 0.101 | pictilisib 0.191 | crizotinib -0.056 | [5] 0.033 | duvelisib 0.002 | gandotinib 0.341 | tozasertib 0.027 | bafetinib -0.022 | [6] 0.156
active: doramapimod 0.504

RFC5 (UniProt P40937)
Sequence of UniProt P40937 (P40937 whole entry, looked up): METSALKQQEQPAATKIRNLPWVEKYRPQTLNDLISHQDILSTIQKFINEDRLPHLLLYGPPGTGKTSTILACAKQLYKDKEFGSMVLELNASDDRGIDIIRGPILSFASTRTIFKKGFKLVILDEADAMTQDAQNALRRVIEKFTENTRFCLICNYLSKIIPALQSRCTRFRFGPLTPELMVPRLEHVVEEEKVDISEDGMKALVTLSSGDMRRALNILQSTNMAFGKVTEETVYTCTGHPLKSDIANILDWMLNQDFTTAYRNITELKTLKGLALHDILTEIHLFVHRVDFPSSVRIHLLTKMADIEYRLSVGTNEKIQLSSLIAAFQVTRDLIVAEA
inactive: alvocidib 0.004 | Tubastatin A -0.203 | [1] 0.003 | defactinib 0.008 | [2] -0.004 | encorafenib 0.051 | [3] 0.148 | alisertib -0.006 | [4] -0.003 | gefitinib 0 | lapatinib 0.007 | pictilisib -0.058 | crizotinib -0.056 | [5] -0.047 | duvelisib 0.016 | gandotinib -0.068 | tozasertib 0.018 | doramapimod 0.026 | bafetinib -0.039 | [6] 0.018

RHOA (UniProt P61586)
Sequence of UniProt P61586 (P61586 whole entry, looked up): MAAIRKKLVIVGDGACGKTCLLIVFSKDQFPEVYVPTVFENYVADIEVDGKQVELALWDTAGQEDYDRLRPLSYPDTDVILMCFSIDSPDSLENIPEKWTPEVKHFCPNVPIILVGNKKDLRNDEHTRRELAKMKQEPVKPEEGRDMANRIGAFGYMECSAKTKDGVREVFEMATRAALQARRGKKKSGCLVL
inactive: alvocidib 0.093 | Tubastatin A -0.078 | [1] 0.087 | defactinib -0.029 | [2] -0.003 | encorafenib -0.042 | [3] -0.046 | alisertib 0.072 | [4] 0.029 | gefitinib 0.078 | lapatinib 0.009 | pictilisib 0.314 | crizotinib 0.035 | duvelisib -0.023 | gandotinib -0.058 | tozasertib -0.092 | doramapimod -0.036 | bafetinib 0.08 | [6] -0.138
active: [5] 0.345

REEP5 (UniProt Q00765)
Sequence of UniProt Q00765 (Q00765 whole entry, looked up): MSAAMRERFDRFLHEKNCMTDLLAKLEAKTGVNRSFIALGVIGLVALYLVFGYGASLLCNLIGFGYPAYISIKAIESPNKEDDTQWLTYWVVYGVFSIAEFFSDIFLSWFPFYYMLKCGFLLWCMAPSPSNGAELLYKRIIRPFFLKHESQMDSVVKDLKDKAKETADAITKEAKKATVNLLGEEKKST
active: [3] 0.263
inactive: alvocidib -0.054 | Tubastatin A -0.004 | [1] -0.056 | defactinib 0.04 | [2] 0.035 | encorafenib 0.001 | alisertib -0.009 | [4] 0.001 | gefitinib -0.092 | lapatinib -0.001 | pictilisib -0.026 | crizotinib 0.024 | [5] -0.11 | duvelisib 0.01 | gandotinib 0.061 | tozasertib -0.052 | doramapimod -0.03 | bafetinib -0.027 | [6] 0.055

RPAP1 (UniProt Q9BWH6)
Sequence of UniProt Q9BWH6 (Q9BWH6 whole entry, looked up): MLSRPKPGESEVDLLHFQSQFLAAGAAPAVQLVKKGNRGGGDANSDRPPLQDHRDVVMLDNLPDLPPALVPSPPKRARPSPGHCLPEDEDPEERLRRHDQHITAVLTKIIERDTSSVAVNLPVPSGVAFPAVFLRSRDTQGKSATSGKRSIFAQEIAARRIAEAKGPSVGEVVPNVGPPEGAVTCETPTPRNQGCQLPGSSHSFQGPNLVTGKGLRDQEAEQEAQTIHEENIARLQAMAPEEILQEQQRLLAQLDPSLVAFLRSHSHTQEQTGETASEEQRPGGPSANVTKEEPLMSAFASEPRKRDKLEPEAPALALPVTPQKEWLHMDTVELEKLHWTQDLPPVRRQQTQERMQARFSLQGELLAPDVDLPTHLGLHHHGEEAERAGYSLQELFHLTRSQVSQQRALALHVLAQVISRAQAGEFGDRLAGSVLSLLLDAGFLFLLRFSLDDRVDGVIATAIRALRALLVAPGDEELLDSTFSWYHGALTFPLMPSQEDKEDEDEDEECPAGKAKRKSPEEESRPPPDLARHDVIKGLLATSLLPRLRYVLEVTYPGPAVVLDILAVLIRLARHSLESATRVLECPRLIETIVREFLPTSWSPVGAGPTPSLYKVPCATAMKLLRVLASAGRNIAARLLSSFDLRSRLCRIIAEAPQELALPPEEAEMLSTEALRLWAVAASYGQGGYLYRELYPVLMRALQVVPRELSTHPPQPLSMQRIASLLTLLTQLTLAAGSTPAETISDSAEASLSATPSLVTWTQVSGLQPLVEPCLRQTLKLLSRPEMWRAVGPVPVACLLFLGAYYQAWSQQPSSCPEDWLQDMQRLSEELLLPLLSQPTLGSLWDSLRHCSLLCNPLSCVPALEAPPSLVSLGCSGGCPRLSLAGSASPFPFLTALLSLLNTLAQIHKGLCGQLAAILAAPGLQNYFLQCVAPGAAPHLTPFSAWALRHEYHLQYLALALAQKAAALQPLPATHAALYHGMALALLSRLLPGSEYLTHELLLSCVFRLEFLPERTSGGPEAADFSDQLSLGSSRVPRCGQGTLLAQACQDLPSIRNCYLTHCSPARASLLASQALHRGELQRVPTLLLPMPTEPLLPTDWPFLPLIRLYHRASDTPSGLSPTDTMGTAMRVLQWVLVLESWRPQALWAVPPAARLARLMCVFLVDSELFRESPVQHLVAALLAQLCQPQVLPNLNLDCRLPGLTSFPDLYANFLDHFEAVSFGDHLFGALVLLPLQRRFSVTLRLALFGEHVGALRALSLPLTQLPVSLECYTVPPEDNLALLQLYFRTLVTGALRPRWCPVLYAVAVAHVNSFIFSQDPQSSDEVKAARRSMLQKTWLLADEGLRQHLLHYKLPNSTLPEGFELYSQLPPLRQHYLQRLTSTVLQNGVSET
inactive: alvocidib -0.001 | Tubastatin A -0.077 | [1] 0.016 | defactinib -0.006 | [2] 0.007 | encorafenib 0.019 | [3] -0.069 | alisertib 0.013 | [4] 0.027 | gefitinib -0.007 | lapatinib -0.012 | pictilisib -0.027 | crizotinib -0.026 | [5] -0.026 | duvelisib 0.021 | gandotinib -0.002 | tozasertib 0.018 | doramapimod 0.001 | bafetinib -0.041 | [6] 0

RAB8B (UniProt Q92930)
Sequence of UniProt Q92930 (Q92930 whole entry, looked up): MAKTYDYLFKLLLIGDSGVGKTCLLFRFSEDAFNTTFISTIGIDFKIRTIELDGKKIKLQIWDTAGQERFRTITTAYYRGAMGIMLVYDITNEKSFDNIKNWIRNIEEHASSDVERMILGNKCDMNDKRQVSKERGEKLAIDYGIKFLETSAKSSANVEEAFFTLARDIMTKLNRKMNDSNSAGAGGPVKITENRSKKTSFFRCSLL
inactive: alvocidib 0.037 | Tubastatin A 0.034 | [1] -0.011 | defactinib -0.016 | [2] -0.026 | encorafenib -0.002 | [3] -0.045 | alisertib 0.016 | [4] 0.015 | gefitinib 0.115 | lapatinib 0.065 | pictilisib -0.018 | crizotinib 0.034 | [5] 0.037 | duvelisib 0.098 | tozasertib 0.003 | doramapimod -0.013 | bafetinib 0.088 | [6] -0.079
active: gandotinib -0.289

REXO4 (UniProt Q9GZR2)
Sequence of UniProt Q9GZR2 (Q9GZR2 whole entry, looked up): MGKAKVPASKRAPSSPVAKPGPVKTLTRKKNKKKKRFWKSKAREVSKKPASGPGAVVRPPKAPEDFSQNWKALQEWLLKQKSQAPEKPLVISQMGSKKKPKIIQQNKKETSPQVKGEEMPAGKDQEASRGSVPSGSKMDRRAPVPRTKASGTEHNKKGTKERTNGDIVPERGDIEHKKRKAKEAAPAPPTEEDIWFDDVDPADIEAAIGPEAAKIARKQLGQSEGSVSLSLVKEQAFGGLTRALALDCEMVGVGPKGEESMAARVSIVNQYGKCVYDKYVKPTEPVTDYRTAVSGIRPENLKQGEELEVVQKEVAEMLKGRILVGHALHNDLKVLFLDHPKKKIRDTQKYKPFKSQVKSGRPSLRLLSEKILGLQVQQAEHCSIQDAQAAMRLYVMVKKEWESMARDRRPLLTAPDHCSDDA
inactive: alvocidib 0.089 | Tubastatin A -0.108 | [1] 0.026 | defactinib 0.013 | [2] 0.032 | encorafenib -0.007 | [3] 0.08 | alisertib -0.008 | [4] 0.024 | gefitinib -0.029 | lapatinib 0 | pictilisib -0.128 | crizotinib 0.017 | duvelisib -0.003 | gandotinib -0.169 | tozasertib -0.017 | doramapimod -0.056 | bafetinib -0.06 | [6] -0.139
active: [5] 0.349
